Assay [1] deals with Retinoic acid receptor RXR-alpha (Homo sapiens) (UniProt P19793). Briefly: ATG_RXRa_TRANS: Attagene TRANS-FACTORIAL HepG2 Assay for human Retinoid X Receptor alpha (RXRa) (AID 2283012). The essentials:
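Chimeric NR-GAL4 trans-activation in HepG2, 24 h treatment; reporter transcripts quantified by fluorescence on capillary electrophoresis, analysed for upward change from DMSO.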

Assay [2] has as its target human Retinoid X Receptor beta (RXRb), RXRB (gene 6257) (UniProt P28702). Briefly: ATG_RXRb_TRANS: Attagene TRANS-FACTORIAL HepG2 Assay for human Retinoid X Receptor beta (RXRb) (AID 2283013). The essentials:
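After a 24 h incubation with test chemical, transfected HepG2 cells carrying NR-Gal4 fusions and GAL4-UAS reporter transcription units yield RNA whose reporter cDNA is FAM-labelled, HpaI-cut and sized by capillary electrophoresis; increases over DMSO are scored.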

In assay [3] the target is human Thyroid Receptor alpha (THRa1), THRA (gene 7067) (UniProt P10827). The assay can be described thus: ATG_THRa1_TRANS: Attagene TRANS-FACTORIAL HepG2 Assay for human Thyroid Receptor alpha (THRa1) (AID 2283014). The essentials:
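Measured here is mRNA from a GAL4-UAS reporter in transfected HepG2 cells carrying a Gal4-fused receptor, 24 h post-dose. DMSO served as negative control and baseline.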

Read-out in assay [4]: E-selectin (Homo sapiens) (UniProt P16581)
The assay can be described thus: BSK_3C_Eselectin: BioMAP Diversity Plus: 3C Assay for Eselectin Biomarker Activity (AID 2283015; active = hit-call score of the fitted dose curve at least 0.9, where 1 is the maximum; inactive = score below 0.9). Conditions: primary human endothelial cells (HUVEC); actives raise or lower the signal. The essentials:
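Endpoint derived by bidirectional fitting against DMSO vehicle; signal is ELISA-detected E-selectin from primary HUVEC at 24 h post-dosing, with parallel SRB staining (0.1% SRB, 560 nm) flagging cytotoxicity.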

Read-out in assay [5]: Interleukin-1 alpha (IL1a), IL1A (gene 3552)
The assay can be described thus: BSK_BE3C_IL1a: BioMAP Diversity Plus: BE3C Assay for Interleukin-1 alpha (IL1a) Biomarker Activity (AID 2283016; active = hit-call score of the fitted dose curve at least 0.9, where 1 is the maximum; inactive = score below 0.9). Conditions: primary human bronchial epithelial cells; actives raise or lower the signal. The essentials: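 Measured in human lung primary bronchial epithelial cells: IL-1a by ELISA at 24 h after dosing, with bidirectional fitting against DMSO.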

Read-out in assay [6]: Monocyte Chemoattractant Protein-1 (MCP1), CCL2 (gene 6347)
Briefly: BSK_3C_MCP1: BioMAP Diversity Plus: 3C Assay for Monocyte Chemoattractant Protein-1 (MCP1) Biomarker Activity (AID 2283017; active = hit-call score of the fitted dose curve at least 0.9, where 1 is the maximum; inactive = score below 0.9). Conditions: primary human endothelial cells (HUVEC); actives raise or lower the signal. The essentials:
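Using human vascular primary endothelium, researchers measured MCP-1 by ELISA 24 h after treatment, with DMSO serving as negative control for bidirectional fitting.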

Read-out in assay [7]: Human Leukocyte Antigen - DR isotype (HLADR), HLA-DRA (gene 3122)
The assay can be described thus: BSK_3C_HLADR: BioMAP Diversity Plus: 3C Assay for Human Leukocyte Antigen - DR isotype (HLADR) Biomarker Activity (AID 2283019; active = hit-call score of the fitted dose curve at least 0.9, where 1 is the maximum; inactive = score below 0.9). Conditions: primary human endothelial cells (HUVEC); actives raise or lower the signal. The essentials: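 Compound added to primary HUVEC cultures, 24 h incubation, then HLA-DR determined by ELISA; endpoint derived by bidirectional fitting relative to DMSO negative control.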

Read-out in assay [8]: Interleukin-8 (IL8), CXCL8 (gene 3576)
The assay can be described thus: BSK_3C_IL8: BioMAP Diversity Plus: 3C Assay for Interleukin-8 (IL8) Biomarker Activity (AID 2283020; active = hit-call score of the fitted dose curve at least 0.9, where 1 is the maximum; inactive = score below 0.9). Conditions: primary human endothelial cells (HUVEC); actives raise or lower the signal. The essentials: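 Using DMSO-treated wells as the baseline, bidirectional curve fitting was applied to ELISA-measured IL-8 from human umbilical vein endothelial cultures sampled 24 h after compound addition.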

The values below come from PubChem BioAssay (EPA / NIEHS).

SMILES strings stand for the structures. Results filed as inconclusive are left out. Calls of active or inactive are those of the source. The calls were made as follows, unless noted: active = hit-call score of the fitted dose curve at least 0.9, where 1 is the maximum; inconclusive = response in the unintended direction; inactive = score below 0.9.

Chain of Retinoic acid receptor RXR-alpha (Homo sapiens) (P19793 whole entry, looked up, the tested form may be a part): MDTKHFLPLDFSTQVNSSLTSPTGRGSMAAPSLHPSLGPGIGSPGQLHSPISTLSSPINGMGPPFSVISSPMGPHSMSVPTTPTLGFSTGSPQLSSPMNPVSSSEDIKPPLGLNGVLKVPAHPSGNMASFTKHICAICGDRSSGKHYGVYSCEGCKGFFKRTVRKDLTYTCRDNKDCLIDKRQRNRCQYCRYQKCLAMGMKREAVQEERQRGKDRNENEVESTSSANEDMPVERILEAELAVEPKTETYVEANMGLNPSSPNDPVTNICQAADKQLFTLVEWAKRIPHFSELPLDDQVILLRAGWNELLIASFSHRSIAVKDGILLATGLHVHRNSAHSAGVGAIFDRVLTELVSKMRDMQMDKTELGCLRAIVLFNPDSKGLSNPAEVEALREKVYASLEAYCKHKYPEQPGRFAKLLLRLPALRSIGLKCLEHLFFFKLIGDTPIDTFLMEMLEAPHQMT
Chain of human Retinoid X Receptor beta (RXRb), RXRB (gene 6257) (P28702 whole entry, looked up, the tested form may be a part): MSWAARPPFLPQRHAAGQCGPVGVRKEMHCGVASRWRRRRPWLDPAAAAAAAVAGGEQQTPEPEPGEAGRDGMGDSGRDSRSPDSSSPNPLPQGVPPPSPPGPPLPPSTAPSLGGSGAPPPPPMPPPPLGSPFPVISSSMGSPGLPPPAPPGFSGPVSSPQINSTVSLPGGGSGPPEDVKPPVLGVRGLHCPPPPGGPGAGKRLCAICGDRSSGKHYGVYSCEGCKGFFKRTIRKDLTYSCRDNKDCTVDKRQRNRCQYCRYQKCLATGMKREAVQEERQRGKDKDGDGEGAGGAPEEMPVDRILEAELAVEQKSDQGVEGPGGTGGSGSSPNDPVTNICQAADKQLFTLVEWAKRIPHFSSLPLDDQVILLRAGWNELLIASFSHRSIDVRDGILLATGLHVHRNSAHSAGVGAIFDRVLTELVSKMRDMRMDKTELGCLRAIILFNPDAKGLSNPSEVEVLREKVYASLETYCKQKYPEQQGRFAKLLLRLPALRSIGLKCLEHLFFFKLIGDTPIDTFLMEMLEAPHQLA
Chain of human Thyroid Receptor alpha (THRa1), THRA (gene 7067) (P10827 whole entry, looked up, the tested form may be a part): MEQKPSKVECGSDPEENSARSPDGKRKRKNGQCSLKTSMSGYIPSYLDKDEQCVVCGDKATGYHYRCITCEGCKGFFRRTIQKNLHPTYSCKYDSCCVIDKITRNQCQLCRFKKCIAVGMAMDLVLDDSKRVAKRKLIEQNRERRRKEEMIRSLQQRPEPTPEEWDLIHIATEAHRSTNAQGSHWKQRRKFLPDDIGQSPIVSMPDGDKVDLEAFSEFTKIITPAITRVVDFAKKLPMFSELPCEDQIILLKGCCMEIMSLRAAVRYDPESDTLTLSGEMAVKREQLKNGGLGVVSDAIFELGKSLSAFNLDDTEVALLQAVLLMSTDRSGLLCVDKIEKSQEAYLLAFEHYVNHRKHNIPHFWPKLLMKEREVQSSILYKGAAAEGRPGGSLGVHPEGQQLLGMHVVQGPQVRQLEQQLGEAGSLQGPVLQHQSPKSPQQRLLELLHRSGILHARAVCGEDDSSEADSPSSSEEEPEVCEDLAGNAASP
Chain of E-selectin (Homo sapiens) (P16581 whole entry, looked up): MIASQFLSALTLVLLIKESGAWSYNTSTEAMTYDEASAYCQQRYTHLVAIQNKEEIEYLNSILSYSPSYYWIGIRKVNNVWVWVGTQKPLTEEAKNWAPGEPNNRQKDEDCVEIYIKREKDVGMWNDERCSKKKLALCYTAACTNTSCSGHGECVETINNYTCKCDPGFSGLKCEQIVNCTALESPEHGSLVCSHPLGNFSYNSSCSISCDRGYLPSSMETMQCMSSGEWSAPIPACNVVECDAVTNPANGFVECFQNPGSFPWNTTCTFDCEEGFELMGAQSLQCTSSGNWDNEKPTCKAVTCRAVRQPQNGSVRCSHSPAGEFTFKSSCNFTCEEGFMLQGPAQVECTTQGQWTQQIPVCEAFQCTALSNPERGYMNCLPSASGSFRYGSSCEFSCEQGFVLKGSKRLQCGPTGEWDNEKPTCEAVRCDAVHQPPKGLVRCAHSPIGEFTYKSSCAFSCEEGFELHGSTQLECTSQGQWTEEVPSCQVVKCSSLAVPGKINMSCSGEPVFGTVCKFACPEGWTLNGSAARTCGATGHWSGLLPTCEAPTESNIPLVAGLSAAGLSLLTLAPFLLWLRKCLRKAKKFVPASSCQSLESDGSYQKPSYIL

Turning to `Cc1ccc(S(=O)(=O)Oc2ccc(N=Nc3ccc(-c4ccc(N=Nc5c(O)ccc6cc(S(=O)(=O)O)cc(S(=O)(=O)O)c56)c(C)c4)cc3C)cc2)cc1`, the call in assay [1], in assay [2] and in assay [3] was inactive.

`CCCCCCCCCCCCN1CCCCCC1=O`: the result in assay [1], in assay [2] and in assay [3] was inactive.

As usually defined, the AC50 is the midpoint of the concentration-response curve, whichever way the signal moves. For the compound `O=C1CCCC=CCCCCCCCCCC1`, the AC50 in assay [1] is 24.4 µM (active); in assay [2], 12.1 µM (active).

Take `O=C1OC(=O)c2c(Cl)c(Cl)c(Cl)c(Cl)c21`: the outcome in assay [1], in assay [2] and in assay [3] was inactive.

For `CCc1cc(C(C)(C)C)c(O)c(C(C)(C)C)c1`, the AC50 in assay [1] was 11.3 µM (active); in assay [2] it was 0.325 µM (active).

In the case of `CN(C)CCOc1ccc(/C(=C(/CCCl)c2ccccc2)c2ccccc2)cc1`, the compound was classed as inactive in assay [1], in assay [2] and in assay [3].

For `CCCCCCC(C)Nc1ccc(Nc2ccccc2)cc1` (centres undefined), the AC50 in assay [1] is 34.4 µM (active); in assay [2], 30.2 µM (active); in assay [3] it was 27.1 µM (active).

For `CCCCC(CC)(CO)CO`, the compound was classed as inactive in assay [1] and in assay [2].

On to `CCC(Cl)C(Cl)C(Cl)CC(Cl)C(Cl)C(C)Cl` (centres undefined), for which the compound was called inactive in assay [1] and in assay [3]. In assay [2], the AC50 was 16.4 µM (active).

On to `CCCOC(=O)c1c(Cl)c(Cl)c(Cl)c(Cl)c1C(=O)OCCC`, for which the outcome in assay [1] and in assay [3] was inactive. In addition, in assay [2], the AC50 was 10.6 µM (active).

For `CCCCC1CCC(O)CC1` (centres undefined), the compound was classed as inactive in assay [1], in assay [2] and in assay [3].

As to `N#Cc1ccc(CC(=O)c2cccc(C(F)(F)F)c2)cc1`, the values for the AC50 in assay [1], in assay [2] and in assay [3] were 26.4 µM (active), 5.99 µM (active) and 42 µM (active), respectively.

Take `Cc1ccc2c(c1)C(=O)OC2=O`: the call in assay [1] and in assay [2] was inactive.

`O=C(Nc1ccc([N+](=O)[O-])cc1)Nc1ccc([N+](=O)[O-])cc1` (tested in a mixture with another compound): the outcome in assay [1] and in assay [2] was inactive.

In the case of `CC=Cc1ccc(OC)c(OC)c1`, the outcome in assay [1], in assay [2] and in assay [3] was inactive.

Take `CSc1c(Cl)c(Cl)c(Cl)c(Cl)c1Cl`: the half-maximal activity concentration (AC50) in assay [1] was 27.3 µM (active); in assay [2], 2.96 µM (active).

Turning to `O=C(O)CCCCCCCCC(=O)O`, the compound was called inactive in assay [1] and in assay [2].

As for `O=C(Nc1ccc2c(c1)Cc1ccccc1-2)C(F)(F)F`, the compound was classed as inactive in assay [1], in assay [2] and in assay [3].

Consider `N[C@@H](Cc1cc(I)c(Oc2cc(I)c(O)c(I)c2)c(I)c1)C(=O)O`, for which, in assay [1], the call was inactive. In assay [2], the concentration at half-maximal activity (AC50) is 69 µM (active).

In the case of `CC1C2CC(CC2C2CCCC(O)C2)C1(C)C` (centres undefined), the compound was classed as inactive in assay [1] and in assay [2].

Turning to `CCO/C=C1\N=C(c2ccccc2)OC1=O`, the compound was called inactive in assay [1] and in assay [2].

Regarding `c1ccc(CN(Cc2ccccc2)Cc2ccccc2)cc1`, the outcome in assay [1] was inactive. The AC50 in assay [2] was 13.1 µM (active).

Consider `CC(=O)c1ccccn1`, for which the call in assay [1], in assay [2] and in assay [3] was inactive.

`CC(C)C[C@H](NC(=O)OCC1c2ccccc2-c2ccccc21)C(=O)O`: the outcome in assay [1], in assay [2] and in assay [3] was inactive.

In the case of `O=C(O)c1cccnc1C(=O)O`, the outcome in assay [1] and in assay [2] was inactive.

Consider `NCCNc1cccc2ccccc12`, for which the outcome in assay [1], in assay [2] and in assay [3] was inactive.

`C1CCOC1`: the outcome in assay [1] and in assay [2] was inactive.

Consider `CC(C)NCC(O)COc1ccc(CC(N)=O)cc1` (centres undefined), for which the result in assay [1] and in assay [2] was inactive.

As for `CC(=O)O[C@H]1C[C@@H]2CC[C@@]1(C)C2(C)C`, the outcome in assay [1] and in assay [2] was inactive.

Take `CCCCCCCCCCCC(=O)OC[C@@H](O)[C@H]1OC[C@H](O)[C@H]1O`: the compound was called inactive in assay [1] and in assay [2].

As to `ClC(c1ccccc1)(c1ccccc1)c1ccccc1`, the outcome in assay [1] and in assay [2] was inactive.

`C=C(C)[C@@H]1CC=C(C)C(=O)C1`: the compound was classed as inactive in assay [1], in assay [2] and in assay [3].

As for `CCC(=O)O[C@@H]1C[C@H]2CC[C@]1(C)C2(C)C`, the result in assay [1] and in assay [2] was inactive.

`CC(C)=CCCC(C)CC(=O)O` (centres undefined): the compound was called inactive in assay [1] and in assay [2].

Regarding `Nc1c(Cl)cc(Cl)cc1[N+](=O)[O-]`, the result in assay [1], in assay [2] and in assay [3] was inactive.

Take `NCc1ccco1`: the compound was classed as inactive in assay [1] and in assay [2].

As for `COc1cc([C@@H]2c3cc4c(cc3[C@@H](O[C@@H]3O[C@@H]5CO[C@@H](C)O[C@H]5[C@H](O)[C@H]3O)[C@H]3COC(=O)[C@H]23)OCO4)cc(OC)c1O`, the compound was called inactive in assay [1], in assay [2] and in assay [3].

On to `COC(C)(C)CC(C)=O`, for which the compound was classed as inactive in assay [1], in assay [2] and in assay [3].

In the case of `C[Si](C)(C)O[Si](C)(C)C`, the call in assay [1], in assay [2] and in assay [3] was inactive.

Consider `CC(C)CCOC(=O)c1ccccc1`, for which the compound was classed as inactive in assay [1], in assay [2] and in assay [3].

As to `C=CCCC(=O)/C=C/C1C(C)=CCCC1(C)C` (centres undefined), the compound was called inactive in assay [1] and in assay [3]. Also, the AC50 in assay [2] was 25.2 µM (active).

Turning to `COc1ccc(N)c([N+](=O)[O-])c1`, the outcome in assay [1], in assay [2] and in assay [3] was inactive.

Take `CC(C)(CO)[C@@H](O)C(=O)NCCC(=O)O`: the call in assay [1], in assay [2] and in assay [3] was inactive.

`CC/C=C\CC/C=C/CO`: the result in assay [1], in assay [2] and in assay [3] was inactive.

As for `C=C1C[C@]23C[C@@]1(O)CC[C@H]2[C@@]12C=C[C@H](O)[C@@](C)(C(=O)O1)[C@H]2[C@@H]3C(=O)O`, the call in assay [1], in assay [2] and in assay [3] was inactive.

Turning to `CC1(C)C(=O)N(Cl)C(=O)N1Br`, the compound was called inactive in assay [1], in assay [2] and in assay [3].

`Nc1ccc(N)c2c1C(=O)c1ccccc1C2=O`: the call in assay [1], in assay [2] and in assay [3] was inactive.

As for `Nc1ccccc1[N+](=O)[O-]`, the result in assay [1], in assay [2] and in assay [3] was inactive.

For the compound `CC(C)C(OC(=O)c1ccccc1)C(C)(C)COC(=O)c1ccccc1` (centres undefined), the compound was classed as inactive in assay [1] and in assay [3]. Moreover, the AC50 in assay [2] is 25.4 µM (active).

Turning to `COc1ccc(CCO)cc1`, the compound was classed as inactive in assay [1], in assay [2] and in assay [3].

Consider `CC(C)=CCCC(C)CCOC=O` (centres undefined), for which the call in assay [1], in assay [2] and in assay [3] was inactive.

For the compound `Nc1ccc2cc(S(=O)(=O)O)cc(O)c2c1N=Nc1ccccc1C(F)(F)F`, the AC50 is 78 µM (active) in assay [1] and 14.8 µM (active) in assay [2]. In addition, the result in assay [3] was inactive.

As for `O=C1OC2(c3ccccc31)c1ccc(O)c(Br)c1Oc1c2ccc(O)c1Br`, the outcome in assay [1], in assay [2] and in assay [3] was inactive. In addition, the AC50 in assay [4] was 24.7 µM (active); in assay [5], 9.21 µM (active); in assay [6] it was 20 µM (active); in assay [7], 20 µM (active); in assay [8], 24.4 µM (active).
